According to PubChem BioAssay (NCI):
This is part of a sample that, as a whole, favours compounds with a hit. Of some 83,000 tested, about 20% had one in any assay.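 Compound tested at a single concentration for 48 hours in 96-well plates; a percent growth value below 10 was scored as active.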 Unmarked numbers belong to inactive results. Calls of active or inactive are those of the source.

Experiments:
Assay in all cases: NCI-60 one-dose screen, 48 h (100 = growth as untreated, 0 = no growth, -100 = all killed)
Conditions in all cases: 10 µM unless noted
NCI-H23 lung = tested on: NCI-H23 lung
NCI-H226 lung = tested on: NCI-H226 lung
NCI-H322M lung = tested on: NCI-H322M lung
HOP-62 NSCLC = tested on: HOP-62 NSCLC
NCI-H460 lung = tested on: NCI-H460 lung
HOP-92 NSCLC = tested on: HOP-92 NSCLC
NCI-H522 lung = tested on: NCI-H522 lung
A549/ATCC NSCLC = tested on: A549/ATCC NSCLC
786-0 renal = tested on: 786-0 renal
COLO 205 colon = tested on: COLO 205 colon
DU-145 prostate = tested on: DU-145 prostate
K-562 leukemia = tested on: K-562 leukemia
MALME-3M melanoma = tested on: MALME-3M melanoma
MDA-MB-231 breast = tested on: MDA-MB-231 breast
RXF 393 renal = tested on: RXF 393 renal
SF-268 CNS = tested on: SF-268 CNS
SF-295 CNS = tested on: SF-295 CNS
SF-539 CNS = tested on: SF-539 CNS
UACC-257 melanoma = tested on: UACC-257 melanoma
M14 melanoma = tested on: M14 melanoma

**Q.** Which growth (NCI-H23 lung) does the source give for `C=C1c2nc3ccccc3n2C=C(c2ccc(Cl)cc2)N1Cc1ccc(OC)cc1` here?
**A.** 54.2%

**Q.** What about the growth (NCI-H226 lung) of the same molecule?
**A.** 80.8%

**Q.** And the growth (NCI-H322M lung)?
**A.** 101%

**Q.** What about the growth (HOP-62 NSCLC) of the same molecule?
**A.** 118%

**Q.** And the growth (NCI-H460 lung)?
**A.** 81.3%

**Q.** What about the growth (HOP-92 NSCLC) of the same molecule?
**A.** 77.4%

**Q.** What about the growth (NCI-H522 lung) of the same molecule?
**A.** 57.3%

**Q.** And the growth (A549/ATCC NSCLC)?
**A.** 84.5%

**Q.** What about the growth (786-0 renal) of the same molecule?
**A.** 94%

**Q.** What about the growth (COLO 205 colon) of the same molecule?
**A.** 71.1%

**Q.** And the growth (DU-145 prostate)?
**A.** 103%

**Q.** What about the growth (K-562 leukemia) of the same molecule?
**A.** 59.2%

**Q.** What about the growth (MALME-3M melanoma) of the same molecule?
**A.** 99.3%

**Q.** What about the growth (MDA-MB-231 breast) of the same molecule?
**A.** 90.1%

**Q.** What about the growth (RXF 393 renal) of the same molecule?
**A.** 77.5%

**Q.** And the growth (SF-268 CNS)?
**A.** 96.1%

**Q.** And the growth (SF-295 CNS)?
**A.** 94.9%

**Q.** And the growth (SF-539 CNS)?
**A.** 105%

**Q.** And the growth (UACC-257 melanoma)?
**A.** 90%

**Q.** What about the growth (M14 melanoma) of the same molecule?
**A.** 81.1%

**Q.** Which results are given for `COc1ccc(S(=O)(=O)N2CCCCCC2)cc1NC(=O)c1[nH]c(C)c2c1CCCCC2=O`?
**A.** growth (NCI-H23 lung): 30.4%; growth (NCI-H226 lung): 45.5%; growth (NCI-H322M lung): 35.8%; growth (HOP-62 NSCLC): 26.8%; growth (NCI-H460 lung): 42.2%; growth (HOP-92 NSCLC): 31.5%; growth (NCI-H522 lung): 27.3%; growth (A549/ATCC NSCLC): 29.6%; growth (786-0 renal): 34.9%; growth (COLO 205 colon): 26.8%; growth (DU-145 prostate): 58%; growth (K-562 leukemia): 21.4%; growth (MALME-3M melanoma): 55.6%; growth (MDA-MB-231 breast): 36.3%; growth (RXF 393 renal): 34.7%; growth (SF-268 CNS): 52.8%; growth (SF-295 CNS): 25.5%; growth (SF-539 CNS): 29.9%; growth (UACC-257 melanoma): 34.5%; growth (M14 melanoma): 42.8%

**Q.** Which growth (NCI-H23 lung) does the source give for `CN1CCN(CCCOc2cccc3nc(Nc4ccc(Cl)c(F)c4)ccc23)CC1` here?
**A.** 63.3%

**Q.** What about the growth (NCI-H226 lung) of the same molecule?
**A.** 58.1%

**Q.** What about the growth (NCI-H322M lung) of the same molecule?
**A.** 33.6%

**Q.** What about the growth (HOP-62 NSCLC) of the same molecule?
**A.** 61%

**Q.** And the growth (NCI-H460 lung)?
**A.** 13.2%

**Q.** What about the growth (HOP-92 NSCLC) of the same molecule?
**A.** 30.8%

**Q.** What about the growth (NCI-H522 lung) of the same molecule?
**A.** 29.8%

**Q.** And the growth (A549/ATCC NSCLC)?
**A.** 40.1%

**Q.** And the growth (786-0 renal)?
**A.** 64.1%

**Q.** And the growth (COLO 205 colon)?
**A.** -54.7% (active)

**Q.** What about the growth (DU-145 prostate) of the same molecule?
**A.** 38.8%

**Q.** What about the growth (K-562 leukemia) of the same molecule?
**A.** -48.6% (active)

**Q.** And the growth (MALME-3M melanoma)?
**A.** 1.94% (active)

**Q.** And the growth (MDA-MB-231 breast)?
**A.** -57.6% (active)

**Q.** And the growth (RXF 393 renal)?
**A.** 54%

**Q.** And the growth (SF-268 CNS)?
**A.** 44.3%

**Q.** And the growth (SF-295 CNS)?
**A.** 46%

**Q.** And the growth (SF-539 CNS)?
**A.** 16.9%

**Q.** What about the growth (UACC-257 melanoma) of the same molecule?
**A.** -31% (active)

**Q.** What about the growth (M14 melanoma) of the same molecule?
**A.** -27.7% (active)

**Q.** `CN(C)CCN1C(=O)c2cccc3c(N)ccc(c23)C1=O` was tested. Which growth (NCI-H23 lung) did it give?
**A.** 44.3%

**Q.** And the growth (NCI-H226 lung)?
**A.** 23.9%

**Q.** And the growth (NCI-H322M lung)?
**A.** 58.5%

**Q.** And the growth (HOP-62 NSCLC)?
**A.** 58.1%

**Q.** What about the growth (NCI-H460 lung) of the same molecule?
**A.** -5.38% (active)

**Q.** What about the growth (HOP-92 NSCLC) of the same molecule?
**A.** 19.9%

**Q.** What about the growth (NCI-H522 lung) of the same molecule?
**A.** 7.81% (active)

**Q.** And the growth (A549/ATCC NSCLC)?
**A.** 6.47% (active)

**Q.** And the growth (786-0 renal)?
**A.** 36.9%

**Q.** And the growth (COLO 205 colon)?
**A.** 8.15% (active)

**Q.** And the growth (DU-145 prostate)?
**A.** 25.9%

**Q.** And the growth (K-562 leukemia)?
**A.** 2.08% (active)

**Q.** And the growth (MALME-3M melanoma)?
**A.** 46.7%

**Q.** And the growth (MDA-MB-231 breast)?
**A.** 58.3%

**Q.** And the growth (RXF 393 renal)?
**A.** 4.79% (active)

**Q.** What about the growth (SF-268 CNS) of the same molecule?
**A.** 17.5%

**Q.** And the growth (SF-295 CNS)?
**A.** 21.4%

**Q.** And the growth (SF-539 CNS)?
**A.** 19.4%

**Q.** What about the growth (UACC-257 melanoma) of the same molecule?
**A.** 9.42% (active)

**Q.** What about the growth (M14 melanoma) of the same molecule?
**A.** 34.4%

**Q.** Which results are given for `CC[C@@H](C(=O)[C@@H](C)[C@@H](O)[C@H](C)[C@@H]1O[C@@H]([C@@H](CC)C(=O)O)CC[C@@H]1C)[C@H]1OC2(C=C[C@@H](O)[C@]3(CC[C@@](C)([C@H]4CC[C@](O)(CC)[C@H](C)O4)O3)O2)[C@H](C)C[C@@H]1C` (stereo not given in full)?
**A.** growth (NCI-H23 lung): 4.65% (active); growth (NCI-H226 lung): 14.1%; growth (NCI-H322M lung): 24.2%; growth (HOP-62 NSCLC): 39.3%; growth (NCI-H460 lung): 10%; growth (HOP-92 NSCLC): -14.8% (active); growth (NCI-H522 lung): -54.6% (active); growth (A549/ATCC NSCLC): 11.9%; growth (786-0 renal): 3.62% (active); growth (COLO 205 colon): 17.1%; growth (DU-145 prostate): 45.8%; growth (K-562 leukemia): -33.8% (active); growth (MALME-3M melanoma): -90.7% (active); growth (MDA-MB-231 breast): -39% (active); growth (RXF 393 renal): -32.6% (active); growth (SF-268 CNS): 27.4%; growth (SF-295 CNS): 1.38% (active); growth (SF-539 CNS): -28.1% (active); growth (UACC-257 melanoma): 7.26% (active); growth (M14 melanoma): -86.7% (active)

**Q.** Which results are given for `CSc1nc2c(c(=O)[nH]1)C1(C(=O)Nc3ccccc31)c1c(nc(SC)[nH]c1=O)N2`?
**A.** growth (NCI-H23 lung): 105%; growth (NCI-H226 lung): 94.9%; growth (NCI-H322M lung): 92.5%; growth (HOP-62 NSCLC): 113%; growth (NCI-H460 lung): 103%; growth (HOP-92 NSCLC): 98.8%; growth (NCI-H522 lung): 123%; growth (A549/ATCC NSCLC): 100%; growth (786-0 renal): 103%; growth (COLO 205 colon): 109%; growth (DU-145 prostate): 105%; growth (K-562 leukemia): 112%; growth (MALME-3M melanoma): 93.7%; growth (MDA-MB-231 breast): 107%; growth (RXF 393 renal): 103%; growth (SF-268 CNS): 98.2%; growth (SF-295 CNS): 103%; growth (SF-539 CNS): 102%; growth (UACC-257 melanoma): 104%; growth (M14 melanoma): 97.2%

**Q.** Which growth (NCI-H23 lung) does the source give for `COc1ccc(-c2nc3ccc(-c4nc5ccc(N6CCN(C)CC6)cc5[nH]4)cc3[nH]2)cc1OC` here?
**A.** 62.7%

**Q.** And the growth (NCI-H226 lung)?
**A.** 54.6%

**Q.** What about the growth (NCI-H322M lung) of the same molecule?
**A.** 96.5%

**Q.** What about the growth (HOP-62 NSCLC) of the same molecule?
**A.** 76.9%

**Q.** What about the growth (NCI-H460 lung) of the same molecule?
**A.** 103%

**Q.** And the growth (HOP-92 NSCLC)?
**A.** 89.8%

**Q.** What about the growth (NCI-H522 lung) of the same molecule?
**A.** 13.7%

**Q.** What about the growth (A549/ATCC NSCLC) of the same molecule?
**A.** 96.1%

**Q.** And the growth (786-0 renal)?
**A.** 79.1%

**Q.** What about the growth (COLO 205 colon) of the same molecule?
**A.** 25.5%

**Q.** And the growth (DU-145 prostate)?
**A.** 77.6%

**Q.** What about the growth (K-562 leukemia) of the same molecule?
**A.** 40.5%

**Q.** And the growth (MALME-3M melanoma)?
**A.** 0.551% (active)

**Q.** And the growth (MDA-MB-231 breast)?
**A.** 82.9%

**Q.** And the growth (RXF 393 renal)?
**A.** 96.6%

**Q.** What about the growth (SF-268 CNS) of the same molecule?
**A.** 50.6%

**Q.** What about the growth (SF-295 CNS) of the same molecule?
**A.** 66.6%

**Q.** And the growth (SF-539 CNS)?
**A.** 70.5%

**Q.** What about the growth (UACC-257 melanoma) of the same molecule?
**A.** 25.2%

**Q.** And the growth (M14 melanoma)?
**A.** 18.3%
